According to PubChem BioAssay (NCI):
About 83,000 compounds went through this panel and 20% of them were active in at least one assay; those are over-represented in the sample as a whole.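 Single-concentration screen, 48 h exposure, 96-well plates. Endpoint: percent growth. Below 10 = active.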 Calls of active or inactive are those of the source.

Experiments:
Assay in all cases: NCI-60 one-dose screen, 48 h (100 = growth as untreated, 0 = no growth, -100 = all killed)
Conditions in all cases: 10 µM
RPMI-8226 leukemia = tested on: RPMI-8226 leukemia
OVCAR-8 ovarian = tested on: OVCAR-8 ovarian
OVCAR-5 ovarian = tested on: OVCAR-5 ovarian
OVCAR-4 ovarian = tested on: OVCAR-4 ovarian
SK-OV-3 ovarian = tested on: SK-OV-3 ovarian
IGROV1 ovarian = tested on: IGROV1 ovarian
OVCAR-3 ovarian = tested on: OVCAR-3 ovarian
HS 578T breast = tested on: HS 578T breast
NCI/ADR-RES ovarian = tested on: NCI/ADR-RES ovarian
T-47D breast = tested on: T-47D breast
BT-549 breast = tested on: BT-549 breast
MDA-MB-435 melanoma = tested on: MDA-MB-435 melanoma
SW-620 colon = tested on: SW-620 colon
MCF7 breast = tested on: MCF7 breast
HCT-116 colon = tested on: HCT-116 colon
HCC-2998 colon = tested on: HCC-2998 colon
KM12 colon = tested on: KM12 colon

Measured: growth

N=c1nc(N)ncn1-c1ccccc1
inactive: RPMI-8226 leukemia 97.7% | OVCAR-8 ovarian 99.5% | OVCAR-5 ovarian 95% | OVCAR-4 ovarian 100% | SK-OV-3 ovarian 96.3% | IGROV1 ovarian 104% | OVCAR-3 ovarian 116% | HS 578T breast 101% | NCI/ADR-RES ovarian 102% | T-47D breast 86.5% | BT-549 breast 107% | MDA-MB-435 melanoma 107% | SW-620 colon 107% | MCF7 breast 92.4% | HCT-116 colon 97.4% | HCC-2998 colon 101% | KM12 colon 108%

COc1cc2cc3c(nc2cc1OC)CCN3Cc1ccc(NC(=O)Nc2cc(C(F)(F)F)cc(C(F)(F)F)c2)cc1
inactive: RPMI-8226 leukemia 54.2% | OVCAR-8 ovarian 61.7% | OVCAR-5 ovarian 92.6% | OVCAR-4 ovarian 80.5% | SK-OV-3 ovarian 95.2% | IGROV1 ovarian 84.3% | OVCAR-3 ovarian 51.6% | HS 578T breast 77.4% | NCI/ADR-RES ovarian 60.5% | T-47D breast 71.5% | BT-549 breast 106% | MDA-MB-435 melanoma 76.4% | SW-620 colon 88.3% | MCF7 breast 49.3% | HCT-116 colon 66.7% | HCC-2998 colon 83.4% | KM12 colon 68.6%

CCc1ccc2c(c1)N(CCO)C1=C(C(=O)OC1)C2c1cc(OC)c(OC)c(OC)c1 (centres undefined)
inactive: RPMI-8226 leukemia 18.3% | OVCAR-5 ovarian 36.6% | OVCAR-4 ovarian 48.6% | SK-OV-3 ovarian 23.4% | IGROV1 ovarian 10.1% | T-47D breast 59.7% | BT-549 breast 19.8% | SW-620 colon 23% | MCF7 breast 19.4%
active: OVCAR-8 ovarian 8.75% | OVCAR-3 ovarian -57.6% | HS 578T breast 1.11% | NCI/ADR-RES ovarian -3.11% | MDA-MB-435 melanoma -69.9% | HCT-116 colon 7.59% | KM12 colon -29.6%

CCN(CC)CCC(CNc1c(C)cnc2cc(Cl)ccc12)c1ccc(Cl)c(Cl)c1 (centres undefined)
inactive: RPMI-8226 leukemia 24.5% | OVCAR-8 ovarian 65.7% | OVCAR-5 ovarian 58.3% | OVCAR-4 ovarian 63.6% | SK-OV-3 ovarian 84.1% | IGROV1 ovarian 33.2% | OVCAR-3 ovarian 77% | HS 578T breast 72.3% | NCI/ADR-RES ovarian 63.7% | T-47D breast 65.4% | BT-549 breast 75.1% | SW-620 colon 46.2% | MCF7 breast 27.4% | HCT-116 colon 21.7% | KM12 colon 71.3%
active: MDA-MB-435 melanoma 0.88% | HCC-2998 colon -18.2%

CCCC#CCN(CC)CC
inactive: RPMI-8226 leukemia 105% | OVCAR-8 ovarian 100% | OVCAR-5 ovarian 112% | OVCAR-4 ovarian 104% | SK-OV-3 ovarian 107% | IGROV1 ovarian 110% | OVCAR-3 ovarian 117% | HS 578T breast 105% | NCI/ADR-RES ovarian 114% | T-47D breast 108% | BT-549 breast 120% | MDA-MB-435 melanoma 95% | SW-620 colon 107% | MCF7 breast 102% | HCT-116 colon 109% | HCC-2998 colon 120% | KM12 colon 111%

CCOC(=O)C(=Cc1ccc(Br)cc1)C(=O)OCC
inactive: SK-OV-3 ovarian 34% | NCI/ADR-RES ovarian 10.6%
active: RPMI-8226 leukemia -34.3% | OVCAR-8 ovarian -22.4% | OVCAR-5 ovarian 5.97% | OVCAR-4 ovarian 0.0605% | IGROV1 ovarian -82.1% | OVCAR-3 ovarian -35.1% | HS 578T breast -16.3% | T-47D breast -16.7% | BT-549 breast -43.3% | MDA-MB-435 melanoma -4.37% | SW-620 colon -71.2% | MCF7 breast 0.372% | HCT-116 colon -80.4% | HCC-2998 colon -82.2% | KM12 colon -25.3%

O=C(O)c1ccc(Cl)cc1Nc1ccc(F)cc1
inactive: RPMI-8226 leukemia 88.6% | OVCAR-8 ovarian 74.1% | OVCAR-5 ovarian 81% | OVCAR-4 ovarian 38% | SK-OV-3 ovarian 70.9% | IGROV1 ovarian 119% | HS 578T breast 94.3% | NCI/ADR-RES ovarian 91.3% | T-47D breast 78.7% | BT-549 breast 32.5% | MDA-MB-435 melanoma 83.2% | SW-620 colon 94.6% | MCF7 breast 76.7% | HCT-116 colon 72.8% | HCC-2998 colon 81.9% | KM12 colon 74.5%
active: OVCAR-3 ovarian 6.97%

O=C1OCC2=C1C(c1cccc(Cl)c1)c1cc3c(cc1N2CCO)CCC3 (centres undefined)
active: OVCAR-8 ovarian 4.21% | OVCAR-3 ovarian -54.2% | HS 578T breast -1.05% | NCI/ADR-RES ovarian -23% | BT-549 breast 8.33% | MDA-MB-435 melanoma -49.5% | HCT-116 colon 2.02% | KM12 colon -47.4%
inactive: RPMI-8226 leukemia 17.3% | OVCAR-5 ovarian 46.1% | OVCAR-4 ovarian 50.4% | SK-OV-3 ovarian 23.5% | IGROV1 ovarian 15.9% | T-47D breast 66.1% | SW-620 colon 16% | MCF7 breast 14.1%

Fc1ccc2nc(-c3nc(-c4ccccc4)n4ccccc34)[nH]c2c1
inactive: OVCAR-5 ovarian 55.9% | SW-620 colon 26.5% | HCC-2998 colon 29.2%
active: RPMI-8226 leukemia -25.9% | OVCAR-8 ovarian -58.7% | OVCAR-4 ovarian -71.2% | SK-OV-3 ovarian -43.2% | IGROV1 ovarian 1.27% | OVCAR-3 ovarian 0.252% | HS 578T breast -5.1% | NCI/ADR-RES ovarian -13.1% | T-47D breast -0.867% | MDA-MB-435 melanoma -19.4% | MCF7 breast -12.6% | HCT-116 colon -31.2%

COc1ccccc1CNCCCN1C(=O)c2ccc3c4c(ccc(c24)C1=O)C(=O)N(CCCN)C3=O
inactive: SK-OV-3 ovarian 27.3% | NCI/ADR-RES ovarian 59.4%
active: RPMI-8226 leukemia -13.6% | OVCAR-8 ovarian -24.2% | OVCAR-5 ovarian -29.7% | OVCAR-4 ovarian -67.1% | IGROV1 ovarian -52.7% | OVCAR-3 ovarian -27.8% | HS 578T breast -13% | T-47D breast -42.6% | BT-549 breast -43.4% | MDA-MB-435 melanoma -88.3% | MCF7 breast -29.4% | HCT-116 colon -4.19% | HCC-2998 colon -56.8% | KM12 colon 4.38%

CCCCCCN1CCN(Cc2ccc(N(CC)CC)cc2)C(=O)C1=O
active: RPMI-8226 leukemia 4.35% | OVCAR-3 ovarian 5.54% | NCI/ADR-RES ovarian 0.986% | MDA-MB-435 melanoma -79.5%
inactive: OVCAR-8 ovarian 28.3% | OVCAR-5 ovarian 58.8% | OVCAR-4 ovarian 54.6% | SK-OV-3 ovarian 32.5% | IGROV1 ovarian 32.1% | HS 578T breast 20.6% | T-47D breast 25.5% | BT-549 breast 68.1% | MCF7 breast 17.2% | HCT-116 colon 34.2% | HCC-2998 colon 52% | KM12 colon 28.5%

CS(=O)(=O)Nc1ccc(Nc2c3ccccc3nc3cc(N)ccc23)cc1
inactive: RPMI-8226 leukemia 21.6% | OVCAR-8 ovarian 24.8% | OVCAR-5 ovarian 56.6% | OVCAR-4 ovarian 43.2% | SK-OV-3 ovarian 32% | IGROV1 ovarian 37.5% | OVCAR-3 ovarian 15.3% | HS 578T breast 23.7% | NCI/ADR-RES ovarian 96.5% | MDA-MB-435 melanoma 53.6% | SW-620 colon 39.8% | HCT-116 colon 28% | HCC-2998 colon 35.2%
active: T-47D breast -14.5% | MCF7 breast 6.57% | KM12 colon 5.56%

CC/C(C)=C(\C)C(=O)O
inactive: RPMI-8226 leukemia 107% | OVCAR-8 ovarian 103% | OVCAR-5 ovarian 112% | OVCAR-4 ovarian 118% | SK-OV-3 ovarian 91.9% | IGROV1 ovarian 104% | OVCAR-3 ovarian 105% | HS 578T breast 100% | NCI/ADR-RES ovarian 108% | T-47D breast 100% | MDA-MB-435 melanoma 99.1% | SW-620 colon 105% | MCF7 breast 98.6% | HCT-116 colon 109% | HCC-2998 colon 108% | KM12 colon 103%

Nc1c(C(=O)Nc2ccccc2Cl)sc2nc3c(cc12)C(=O)CCC3
active: MDA-MB-435 melanoma -53.3%
inactive: RPMI-8226 leukemia 87.9% | OVCAR-8 ovarian 100% | OVCAR-5 ovarian 70.5% | OVCAR-4 ovarian 84.4% | SK-OV-3 ovarian 13.8% | IGROV1 ovarian 62.9% | OVCAR-3 ovarian 56.4% | HS 578T breast 40.8% | NCI/ADR-RES ovarian 57.2% | T-47D breast 75% | BT-549 breast 61.2% | MCF7 breast 16.1% | HCT-116 colon 76.5% | HCC-2998 colon 63.2% | KM12 colon 28.5%
